Results: PMC7862700, “An all-to-all approach to the identification of sequence-specific readers for epigenetic DNA modifications on cytosine”

What was measured:
Test in all cases: DAPPL (digital affinity profiling via proximity ligation, sequencing); 10 mM Tris-HCl pH 7.5, 50 mM NaCl, 1 mM DTT, 4% glycerol, room temperature, 30 min; GST-TFs on glutathione beads, 16-mer random dsDNA library, 0.1% formaldehyde crosslink after washing; high values mean tight binding
Conditions in all cases: protein: recombinant; tags: N-terminal GST; dsDNA, one strand shown
[1] = target: ELF4 (Homo sapiens, UniProt Q99607 1-663)
ELF4, sequence (Q99607 whole entry, the tested form may be a part): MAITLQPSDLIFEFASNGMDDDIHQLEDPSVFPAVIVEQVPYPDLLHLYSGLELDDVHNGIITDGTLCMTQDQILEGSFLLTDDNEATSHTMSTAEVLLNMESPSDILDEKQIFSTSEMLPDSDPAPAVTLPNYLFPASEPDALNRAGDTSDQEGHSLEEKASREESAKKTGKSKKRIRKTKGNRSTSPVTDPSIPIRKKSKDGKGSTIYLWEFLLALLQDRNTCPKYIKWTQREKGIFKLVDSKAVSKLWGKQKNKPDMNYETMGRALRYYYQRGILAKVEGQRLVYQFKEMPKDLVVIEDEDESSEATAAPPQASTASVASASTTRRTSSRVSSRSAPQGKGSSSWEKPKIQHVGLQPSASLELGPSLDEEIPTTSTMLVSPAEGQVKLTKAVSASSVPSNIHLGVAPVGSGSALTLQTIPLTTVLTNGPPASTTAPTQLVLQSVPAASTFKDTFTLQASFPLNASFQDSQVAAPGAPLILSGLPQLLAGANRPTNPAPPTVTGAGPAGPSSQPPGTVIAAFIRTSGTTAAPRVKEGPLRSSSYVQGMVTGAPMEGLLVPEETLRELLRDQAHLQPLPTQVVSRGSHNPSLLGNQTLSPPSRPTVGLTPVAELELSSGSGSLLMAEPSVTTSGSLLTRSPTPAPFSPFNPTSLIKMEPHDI
Method in brief: (§1)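 Binding signal is defined as a hexamer's read frequency for one factor over its frequency for the tag-only sample. To obtain reads, GST-fused human transcription factors were expressed in yeast, captured on glutathione beads, barcoded with DNA and pooled with that sample. Pools met 200 nmole of a 16-mer random double-stranded DNA library in Tris/NaCl/DTT/glycerol buffer for 30 min at room temperature before washing, 0.1% formaldehyde crosslinking, proximity ligation (BsaI/T4 ligase, 1 h, 37 °C), PCR and Illumina NextSeq500 sequencing.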

[2] = target: T1, ETV2 (Homo sapiens, UniProt O00321 1-342)
T1 sequence: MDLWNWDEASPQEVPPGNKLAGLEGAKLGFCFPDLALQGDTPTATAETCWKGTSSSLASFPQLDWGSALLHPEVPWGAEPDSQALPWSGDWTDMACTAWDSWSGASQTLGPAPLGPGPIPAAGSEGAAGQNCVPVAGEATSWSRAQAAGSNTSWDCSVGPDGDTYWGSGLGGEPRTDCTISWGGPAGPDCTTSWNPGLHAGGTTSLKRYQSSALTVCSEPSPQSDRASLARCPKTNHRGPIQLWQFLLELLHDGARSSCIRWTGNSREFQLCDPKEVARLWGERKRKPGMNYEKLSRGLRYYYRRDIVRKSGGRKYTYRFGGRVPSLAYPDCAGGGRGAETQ
Method in brief: as §1

[3] = target: T2, ELF3 (Homo sapiens, UniProt P78545 1-371)
T2 sequence: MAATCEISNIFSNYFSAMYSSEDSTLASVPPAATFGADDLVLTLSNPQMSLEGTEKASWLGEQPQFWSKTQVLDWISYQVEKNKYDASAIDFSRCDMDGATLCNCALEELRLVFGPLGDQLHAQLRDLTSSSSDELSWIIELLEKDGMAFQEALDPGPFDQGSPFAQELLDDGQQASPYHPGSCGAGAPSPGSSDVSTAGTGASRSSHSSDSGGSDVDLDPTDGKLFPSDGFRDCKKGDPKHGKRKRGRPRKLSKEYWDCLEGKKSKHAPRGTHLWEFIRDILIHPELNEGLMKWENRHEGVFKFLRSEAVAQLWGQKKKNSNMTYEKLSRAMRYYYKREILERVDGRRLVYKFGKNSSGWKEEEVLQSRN
Method in brief: as §1

[4] = target: ETV1 (Homo sapiens, UniProt P50549 1-477)
ETV1, sequence (P50549 whole entry): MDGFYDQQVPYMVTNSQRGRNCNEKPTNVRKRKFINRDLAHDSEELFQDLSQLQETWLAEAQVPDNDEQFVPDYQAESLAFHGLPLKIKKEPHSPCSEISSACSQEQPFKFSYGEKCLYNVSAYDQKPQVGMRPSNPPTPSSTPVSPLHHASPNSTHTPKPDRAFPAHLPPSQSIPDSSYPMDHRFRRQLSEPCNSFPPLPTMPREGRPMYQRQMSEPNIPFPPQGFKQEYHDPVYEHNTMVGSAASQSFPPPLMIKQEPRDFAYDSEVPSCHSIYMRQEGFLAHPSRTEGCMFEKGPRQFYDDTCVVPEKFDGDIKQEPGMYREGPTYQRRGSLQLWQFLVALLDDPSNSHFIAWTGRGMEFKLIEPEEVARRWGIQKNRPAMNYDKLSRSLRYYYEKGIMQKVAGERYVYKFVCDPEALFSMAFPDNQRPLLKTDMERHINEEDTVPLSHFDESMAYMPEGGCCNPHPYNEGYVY
Method in brief: as §1

[5] = target: T3, ERF (Homo sapiens, UniProt P50548 1-548)
T3 sequence: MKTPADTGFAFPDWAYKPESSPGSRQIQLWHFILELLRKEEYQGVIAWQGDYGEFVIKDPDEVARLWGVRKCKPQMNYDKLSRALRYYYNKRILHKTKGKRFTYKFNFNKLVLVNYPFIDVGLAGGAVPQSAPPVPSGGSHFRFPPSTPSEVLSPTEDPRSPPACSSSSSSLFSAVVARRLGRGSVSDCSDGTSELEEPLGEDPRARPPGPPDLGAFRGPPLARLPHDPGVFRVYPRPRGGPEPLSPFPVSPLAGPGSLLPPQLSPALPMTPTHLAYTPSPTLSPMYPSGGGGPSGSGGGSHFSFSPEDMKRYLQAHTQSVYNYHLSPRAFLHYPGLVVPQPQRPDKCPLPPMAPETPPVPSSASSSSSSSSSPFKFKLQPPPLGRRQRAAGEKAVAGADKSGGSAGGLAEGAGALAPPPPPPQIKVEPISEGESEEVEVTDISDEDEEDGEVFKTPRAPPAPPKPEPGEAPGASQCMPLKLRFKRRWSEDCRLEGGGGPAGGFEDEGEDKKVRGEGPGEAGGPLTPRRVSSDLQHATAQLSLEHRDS
Method in brief: as §1

[6] = target: T4, ETV3L (Homo sapiens, UniProt Q6ZN32 1-361)
T4 sequence: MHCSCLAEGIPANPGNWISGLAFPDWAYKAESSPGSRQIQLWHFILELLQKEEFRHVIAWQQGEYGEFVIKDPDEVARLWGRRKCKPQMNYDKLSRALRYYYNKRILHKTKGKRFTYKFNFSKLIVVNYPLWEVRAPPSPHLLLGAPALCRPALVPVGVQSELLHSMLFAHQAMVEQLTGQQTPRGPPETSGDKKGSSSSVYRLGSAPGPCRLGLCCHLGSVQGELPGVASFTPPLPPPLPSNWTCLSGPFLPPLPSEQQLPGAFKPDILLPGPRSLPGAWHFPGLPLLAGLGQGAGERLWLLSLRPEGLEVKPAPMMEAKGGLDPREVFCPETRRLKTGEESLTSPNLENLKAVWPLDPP
Method in brief: as §1

[7] = target: T5, ETS2 (Homo sapiens, UniProt P15036 1-469)
T5 sequence: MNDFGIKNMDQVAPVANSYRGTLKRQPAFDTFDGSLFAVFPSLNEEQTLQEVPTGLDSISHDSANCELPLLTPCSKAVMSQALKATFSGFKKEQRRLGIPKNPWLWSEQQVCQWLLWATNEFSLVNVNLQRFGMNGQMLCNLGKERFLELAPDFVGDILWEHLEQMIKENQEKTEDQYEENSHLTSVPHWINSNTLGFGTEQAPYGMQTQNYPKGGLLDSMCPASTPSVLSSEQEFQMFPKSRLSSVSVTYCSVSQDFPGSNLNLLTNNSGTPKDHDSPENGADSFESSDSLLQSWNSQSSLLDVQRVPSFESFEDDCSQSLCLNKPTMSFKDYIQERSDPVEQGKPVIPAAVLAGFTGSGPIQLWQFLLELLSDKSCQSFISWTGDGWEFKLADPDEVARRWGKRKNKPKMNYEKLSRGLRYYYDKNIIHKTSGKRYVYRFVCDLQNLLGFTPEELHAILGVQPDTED
Method in brief: as §1

[8] = target: T6, ETV7 (Homo sapiens, UniProt Q9Y603 1-341)
T6 sequence: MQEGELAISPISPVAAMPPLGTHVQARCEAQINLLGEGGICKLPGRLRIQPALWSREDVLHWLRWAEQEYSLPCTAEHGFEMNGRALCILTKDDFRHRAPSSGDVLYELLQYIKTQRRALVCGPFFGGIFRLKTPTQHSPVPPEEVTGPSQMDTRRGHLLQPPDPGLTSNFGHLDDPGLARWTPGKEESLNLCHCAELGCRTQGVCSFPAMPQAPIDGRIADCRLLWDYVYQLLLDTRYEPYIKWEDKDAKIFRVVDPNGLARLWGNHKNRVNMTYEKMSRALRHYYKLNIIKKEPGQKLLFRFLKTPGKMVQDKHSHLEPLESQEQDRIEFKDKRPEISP
Method in brief: as §1

[9] = target: T7, ETV3 (Homo sapiens, UniProt P41162-2 1-143)
T7 sequence: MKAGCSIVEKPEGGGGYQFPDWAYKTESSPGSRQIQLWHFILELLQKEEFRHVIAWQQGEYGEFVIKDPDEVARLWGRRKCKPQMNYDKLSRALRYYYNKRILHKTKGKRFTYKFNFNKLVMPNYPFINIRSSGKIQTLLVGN
Method in brief: as §1

[10] = target: ETV6 (Homo sapiens, UniProt P41212 1-452)
ETV6, sequence (P41212 whole entry): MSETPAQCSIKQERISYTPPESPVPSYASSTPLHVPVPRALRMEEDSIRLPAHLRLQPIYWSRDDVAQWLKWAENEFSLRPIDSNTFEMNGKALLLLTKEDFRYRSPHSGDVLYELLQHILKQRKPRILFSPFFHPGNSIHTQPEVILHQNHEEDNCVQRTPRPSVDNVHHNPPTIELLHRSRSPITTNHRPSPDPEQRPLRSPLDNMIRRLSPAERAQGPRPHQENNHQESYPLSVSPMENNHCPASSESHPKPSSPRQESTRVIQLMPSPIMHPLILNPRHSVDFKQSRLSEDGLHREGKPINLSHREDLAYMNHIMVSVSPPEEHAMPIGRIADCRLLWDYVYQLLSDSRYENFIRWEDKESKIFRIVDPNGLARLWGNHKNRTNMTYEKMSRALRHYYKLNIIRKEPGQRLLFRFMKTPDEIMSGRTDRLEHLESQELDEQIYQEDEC
Method in brief: as §1

Sequence: GCCTGC
- binding signal [1]: 1.06 fold enrichment (6-mer frequency, TF over GST control)
- binding signal [2]: 1.15 fold enrichment (6-mer frequency, TF over GST control)
- binding signal [3]: 1.13 fold enrichment (6-mer frequency, TF over GST control)
- binding signal [4]: 1.18 fold enrichment (6-mer frequency, TF over GST control)
- binding signal [5]: 1.05 fold enrichment (6-mer frequency, TF over GST control)
- binding signal [6]: 1.17 fold enrichment (6-mer frequency, TF over GST control)
- binding signal [7]: 1.05 fold enrichment (6-mer frequency, TF over GST control)
- binding signal [8]: 1.13 fold enrichment (6-mer frequency, TF over GST control)
- binding signal [9]: 1.03 fold enrichment (6-mer frequency, TF over GST control)
- binding signal [10]: 1.05 fold enrichment (6-mer frequency, TF over GST control)
